# Data as given in PubChem BioAssay (Tox21).
# “And” between values parts separate entries of the source, which are not always exact repeats. Equal entries are not always repeated. Records with an inconclusive call do not appear. Where a call stands in place of a potency, no number is given. A structure can be active in one record and inactive in another. The source made the active and inactive calls. Calls come from the whole dose curve; as a rule, active = well fitted inhibition curve with a large enough effect in the repeat runs; inconclusive = weak or mixed curves; inactive = no such curve, though single readings can be large or run the other way.
# Biological target: Cytochrome P450 2C19 (Homo sapiens) (UniProt P33261)
# Sequence (P33261 whole entry, looked up): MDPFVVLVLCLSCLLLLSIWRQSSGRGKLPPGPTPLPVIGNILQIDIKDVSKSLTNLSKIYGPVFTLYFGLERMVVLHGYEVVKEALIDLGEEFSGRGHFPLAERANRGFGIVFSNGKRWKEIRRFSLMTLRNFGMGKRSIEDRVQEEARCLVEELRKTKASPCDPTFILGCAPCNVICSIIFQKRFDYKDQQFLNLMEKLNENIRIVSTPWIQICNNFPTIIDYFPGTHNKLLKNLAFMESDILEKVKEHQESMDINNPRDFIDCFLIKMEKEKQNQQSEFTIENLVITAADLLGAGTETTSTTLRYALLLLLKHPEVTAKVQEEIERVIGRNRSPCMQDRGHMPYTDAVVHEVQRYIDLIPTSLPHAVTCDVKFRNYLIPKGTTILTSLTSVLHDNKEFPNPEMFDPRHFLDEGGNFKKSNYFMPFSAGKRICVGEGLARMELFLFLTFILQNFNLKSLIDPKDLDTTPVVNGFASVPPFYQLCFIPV
# Assay: Cytochrome P450 Family 2 Subfamily C Member 19 (CYP2C19) small molecule antagonists: luciferase reporter qHTS assay (AID 1671197); note: nearly all actives have a fitted effect of over 65% in size
# Conditions: P450-Glo CYP2C19 enzyme, luciferin luminescence, 1 h; series mostly up to 115 µM; activity change, negative = inhibition: at the top concentration
# Excerpt: National Center for Advancing Translational Sciences [NCATS]
# U.S. Environmental Protection Agency [EPA]
# National Institutes of Environmental Health Sciences [NIEHS]
# National Toxicology Program [NTP]
# U.S. Food and Drug Administration [FDA]
# Cytochrome P450 (CYP) enzymes are membrane-bound hemeproteins that play a key role in metabolism of drugs and xenobiotics. Evaluation of the effect of chemicals on CYP isozymes is useful to minimize the adverse drug reactions and toxicities in drug development process. Tox21 chemicals were tested for their effect on CYP enzyme activities by using P450-Glo (TM) screening systems (Promega Corporation, Madison, WI). These systems provide a luminescent method containing proluciferin substrates and are converted to luciferin products by CYP isozymes. The luciferin products formed are detected with a luciferin detection reagent, and the amount of light produced is proportional to CYP activity. P450-Glo (TM) CYP2C19 screening system (Catalog. No. V9880) was used to detect the compounds that interfere in CYP2C19 activity. The positive control compound used for CYP2C19 assay is ketoconazole (Sigma-Aldrich, St. Louis, MO).
# Tox21 Assay Protocol Summary:
# Two ul of enzyme-substrate mix was dispensed into medium binding white/solid 1536-well plates (Greiner Bio-One North America Inc., Monroe, NC) using a BioRaptr Flying Reagent Dispenser (FRD, Beckman Coulter, Brea, CA). Compounds dissolved in DMSO and positive control (ketoconazole) were transferred to the assay plates at 23 nl using a Pintool station (Wako, San Diego, CA). The assay plates were incubated at room temperature for 10 min. Then 2 ul of NADPH regeneration solution was added to each well of the assay plates using an FRD and incubated at 37C for 1 h. The reaction was stopped by adding 4 ul of detection reagent using an FRD and after 20 min incubation at room temperature the luminescence signal was measured using a ViewLux plate reader (Perkin Elmer, Shelton, CT). Data were expressed as relative luminescence units.
# Potency is the fitted concentration of half-maximal effect.
Compound,Potency,"activity change, negative = inhibition"
Cn1c(=O)c2[nH]cnc2n(C)c1=O,inactive,–
NC(=O)c1cnccn1,inactive,–
Cc1noc(NS(=O)(=O)c2ccc(N)cc2)c1C,inactive,–
CCCNC(=O)NS(=O)(=O)c1ccc(Cl)cc1,inactive,–
Cc1ccccc1C(OCCN(C)C)c1ccccc1 (stereo not given),inactive,–
Nc1ccc(O)c(C(=O)O)c1,79 µM (active) and 31.7 µM (active) and inactive,–
Cc1ccc(C)c(OCCCC(C)(C)C(=O)O)c1,50.6 µM (active) and 56.4 µM (active) and inactive,–
CC(O)CO (stereo not given),inactive,–
O=C(c1ccccc1)C(O)c1ccccc1 (stereo not given),17.7 µM (active) and 31.7 µM (active) and 8.71 µM (active),–
Cn1cc[nH]c1=S,–,20.2% [at 52.9 µM] (inactive)
CC(C)[C@@H]1CC[C@@H](C)C[C@H]1O,inactive,–
CCCC(CCC)C(=O)O,inactive,–
O=C(O)CCC(=O)O,inactive,–
CCCCOC(=O)CC(CC(=O)OCCCC)(OC(C)=O)C(=O)OCCCC,2.19 µM (active) and 4.04 µM (active) and 3.56 µM (active),–
O=C(O)/C=C\C(=O)O,41.3 µM (active) and inactive,–
O=C(O)CCCCC(=O)O,inactive,–
Nc1ccc(C(=O)O)cc1,inactive,–
O=c1cc[nH]c(=S)[nH]1,28.5 µM (active) and inactive,–
CCCCC1C(=O)N(c2ccccc2)N(c2ccccc2)C1=O,5.6 µM (active) and 25.2 µM (active),–
NC(N)=NC(=O)c1nc(Cl)c(N)nc1N,inactive,–

Compound,Potency,"activity change, negative = inhibition"
O=S(=O)(O)c1ccc2cc(O)ccc2c1,inactive and 71.6 µM (active) and 79.6 µM (active),–
NC(=O)c1ccccc1O,inactive,–
CC(O)C(=O)O (stereo not given),inactive and 81.1 µM (active),–
NC(N)=O,inactive,–
O=C(O)C(=O)O,81 µM (active),-11.9% [at 10.5 µM] (inactive)
O=C(O)c1[nH]n(-c2ccc(S(=O)(=O)O)cc2)c(=O)c1N=Nc1ccc(S(=O)(=O)O)cc1,inactive and 79.9 µM (active) and 29.6 µM (active),–
Cc1cc(=O)[nH]c(=S)[nH]1,inactive,–
C[C@]12C=CC(=O)C=C1CC[C@@H]1[C@@H]2[C@@H](O)C[C@@]2(C)[C@H]1CC[C@]2(O)C(=O)CO,78.6 µM (active) and inactive,–
CCCCCCCCCCCCCCCC(=O)O,80.5 µM (active) and inactive,–
CCOc1ccc(NC(=O)CC(C)O)cc1 (stereo not given),inactive,–
NC(=O)NC1NC(=O)NC1=O (stereo not given),inactive,–
O=C(O)c1cccc([N+](=O)[O-])c1,–,8.38% (inactive)
C/C=C/c1ccc(OC)cc1,inactive and 21.9 µM (active),–
CC(=O)NS(=O)(=O)c1ccc(N)cc1,inactive,–
O=C(O)CCCCCCCC(=O)O,inactive,–
CC1(C)[C@@H]2CC[C@@]1(C)C(=O)C2,inactive,–
C1N2CN3CN1CN(C2)C3,–,7.99% [at 52.9 µM] (inactive)
CCCC(O)C(CC)CO (stereo not given),inactive,–
CCC1(c2ccccc2)C(=O)NCNC1=O,inactive,–
